Test results taken from the supplement of paper PMC3334620.
The full ranking holds about 33,000 sequences; the median of “E-score (-0.5 to 0.5)” is about -0.021, and the highest 2% start at about 0.32. The list comes from a sample in which the highest values are over-represented; it also holds similar and randomly drawn sequences.

What follows are sequences tested against T1, Zap1 (UniProt P47043) (assay: PBM E-score (8-mer binding enrichment) (E-score (-0.5 to 0.5)); higher = stronger / more preferred TF binding). Settings: protein concentration: 200 nM; construct: GST-full length.
T1 sequence: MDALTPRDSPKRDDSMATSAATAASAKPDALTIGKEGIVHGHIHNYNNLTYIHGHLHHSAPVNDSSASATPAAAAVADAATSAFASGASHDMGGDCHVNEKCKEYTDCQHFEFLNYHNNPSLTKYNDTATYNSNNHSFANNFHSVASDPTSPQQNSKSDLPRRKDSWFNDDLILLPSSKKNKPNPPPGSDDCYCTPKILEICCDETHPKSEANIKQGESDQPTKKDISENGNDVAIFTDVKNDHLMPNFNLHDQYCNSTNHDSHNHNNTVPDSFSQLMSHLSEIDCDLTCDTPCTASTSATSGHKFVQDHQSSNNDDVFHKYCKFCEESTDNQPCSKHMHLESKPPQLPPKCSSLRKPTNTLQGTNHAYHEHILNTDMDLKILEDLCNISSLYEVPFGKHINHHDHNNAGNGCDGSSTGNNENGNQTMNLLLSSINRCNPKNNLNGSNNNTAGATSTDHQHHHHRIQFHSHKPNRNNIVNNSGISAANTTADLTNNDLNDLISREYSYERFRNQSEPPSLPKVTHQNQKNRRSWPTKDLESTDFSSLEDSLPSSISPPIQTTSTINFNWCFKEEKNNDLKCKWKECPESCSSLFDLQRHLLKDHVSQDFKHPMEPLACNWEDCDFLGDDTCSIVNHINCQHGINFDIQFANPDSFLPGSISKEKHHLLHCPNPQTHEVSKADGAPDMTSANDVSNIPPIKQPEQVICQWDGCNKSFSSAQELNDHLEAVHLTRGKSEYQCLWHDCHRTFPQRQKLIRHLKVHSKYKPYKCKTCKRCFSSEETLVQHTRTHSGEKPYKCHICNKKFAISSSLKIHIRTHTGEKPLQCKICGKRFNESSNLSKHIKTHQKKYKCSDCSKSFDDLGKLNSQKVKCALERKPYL
Method in brief: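 Universal all-10-mer Agilent arrays, fresh or stripped once, were converted to double-stranded form by primer extension. GST-tagged yeast transcription factors from PURExpress in vitro transcription/translation, full-length or DNA-binding domain only, were applied at about 100-200 nM and detected with fluorescent anti-GST. After masliner normalisation, the Universal PBM Analysis Suite scored each ungapped eight-base word together with its reverse complement by E-score.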

Sequence | PBM E-score
ACCTAGGT | 0.26
AGTTGTAC | 0.146
TATCGACA | 0.0537
ACAGGGTA | 0.366
AAACCTAA | 0.159
AACTGTCT | -0.105
TGTCATAA | 0.184
AGGGTTCA | 0.146
GCATAGAC | -0.117
GAACCATA | 0.206
CACCTTAC | 0.148
GACCGCGA | 0.259
ACCCACCT | 0.213
ACAGAGTA | -0.0251
CACGGCTG | -0.212
ACAGATCT | -0.0411
CATAACGG | -0.0515
AACGGTTA | 0.397
CGCCCTAG | -0.00248
CAAGTGCG | -0.0607
AGGGTCAG | 0.24
CACCTTGA | 0.179
ACAAAAAC | 0.182

Sequence | PBM E-score
CGTACCAA | -0.0153
AACAGGGC | -0.0745
GAGTAAGC | -0.221
CCCCATTC | -0.0769
CCAACCCC | 0.224
AGCCAAGC | -0.307
ACCCCATA | 0.373
CTAGGGTA | 0.411
AACGGTCG | 0.114
ATAAAGCA | -0.0384
AGCAAAAG | -0.146
ACAACCAT | 0.322
CACCCTGA | 0.162
CCCTTTAG | 0.127
AGTTATAA | 0.193
CTAGGGAA | -0.037
ACGGTCAA | 0.177
ATGTTAAA | 0.0569
GGTTGTTA | 0.355
ACTATAGG | 0.0613
AGCCTTTA | 0.132
ACAACCGA | 0.234
GCCCTGTA | -0.0104

Sequence | PBM E-score
AGCCCTGA | -0.131
AGTGTACC | 0.0741
ATCCTTTA | 0.092
AACCATTG | 0.271
CTGATGGA | -0.254
TCCTTGAA | 0.158
ATCTAGGC | -0.197
CGTCTCAC | -0.107
ACTACCTC | 0.356
CCCCAGGG | 0.319
GAAGGGTC | 0.211
AAGGGGGT | -0.271
GGAATCCA | -0.115
CGACCCTA | 0.328
CCCCTTAG | 0.107
AGGTTAAA | 0.376
AGTTAGTA | -0.00813
ACGAAATG | 0.0348
CTAGCTCC | -0.246
AACCGGTC | 0.14
CTATTCGA | -0.0524
GGTAACAA | 0.38
